# According to PubChem BioAssay (EPA / NIEHS):
# Inconclusive results are not listed. Calls of active or inactive are those of the source. Rule for the calls, unless noted: active = hit-call score of the fitted dose curve at least 0.9, where 1 is the maximum; inconclusive = response in the unintended direction; inactive = score below 0.9.
# Experiments:
# [1] = CEETOX_H295R_MTT_cell_viability: Viability Assessment in the CeeTox HT-H295R MTT Assay (AID 2283718; active = hit-call score of the fitted dose curve at least 0.9, where 1 is the maximum; inactive = score below 0.9)
# How it was run: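 MTT reduction (0.5 mg/ml, 4 h at 37 C; absorbance at 570 and 650 nm) gave viability as background-corrected percent change versus controls. H295R cells had 48 h forskolin (10 uM) prestimulation, then 48 h chemical exposure at 0.1% DMSO.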
# [2] = biological target: Luciferin 4-monooxygenase (Photinus pyralis) (UniProt P08659); assay: CCTE_Simmons_QuantiLum_inhib_2: CCTE's Firefly Luciferase Inhibition Assay, Simmons Lab (AID 2283767);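 for AC50: potency for inhibitors that lower luciferase luminescence relative to DMSO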
# How it was run: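 Cell-free QuantiLum luciferase, 5 ng/well; compounds 5 nM–87.5 uM final, 8 conc, 0.5% DMSO; 30 min, 37C, dark. Detection reagent (150 uM D-luciferin, 147 uM dATP, CoA, DTT, pH 7.8 final) injected per well, kinetic luminescence. Triplicate biological replicates.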
# [3] = ACEA_AR_agonist_AUC_viability: ACEA Biosciences xCELLigence Real-Time Cell Analysis on Androgen Receptor Agonism for Viability (AID 2283775);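 for AC50: viability read 80 hours after compound addition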
# How it was run: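 Viability endpoint from xCELLigence impedance in 22Rv1 prostate cells at 80 h. Eight-point series, 100 uM maximum final.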
# [4] = ACEA_AR_antagonist_AUC_viability: ACEA Biosciences xCELLigence Real-Time Cell Analysis on Androgen Receptor Antagonism for Viability (AID 2283776);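 note: 22Rv1 human prostate cancer cells growing on impedance electrode plates; area under impedance growth curve at 80 h after dosing as viability; hits lower the growth signal relative to DMSO meaning cytotoxicity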
# How it was run: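 Real-time electrical impedance tracks 22Rv1 proliferation after continuous compound exposure (top 100 uM final, 1:4 steps, 8 concentrations). The 80 h area-under-curve serves as the cytotoxicity readout relative to DMSO.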
# [5] = ACEA_ER_AUC_viability: ACEA Biosciences xCELLigence Real-Time Cell Analysis on Estrogen Receptor Agonism for Viability (AID 2283782);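 note: hit means loss of impedance signal meaning reduced cell growth or viability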
# How it was run: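 Viability endpoint: reduced impedance area under the curve relative to DMSO, recorded by real-time electrode sensing over ~80 h of continuous exposure. Duplicate plates of T47D in hormone-depleted medium; eight concentrations, 1:4 dilutions, 100 uM maximum.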
# Chain of Luciferin 4-monooxygenase (Photinus pyralis) (P08659 whole entry, looked up): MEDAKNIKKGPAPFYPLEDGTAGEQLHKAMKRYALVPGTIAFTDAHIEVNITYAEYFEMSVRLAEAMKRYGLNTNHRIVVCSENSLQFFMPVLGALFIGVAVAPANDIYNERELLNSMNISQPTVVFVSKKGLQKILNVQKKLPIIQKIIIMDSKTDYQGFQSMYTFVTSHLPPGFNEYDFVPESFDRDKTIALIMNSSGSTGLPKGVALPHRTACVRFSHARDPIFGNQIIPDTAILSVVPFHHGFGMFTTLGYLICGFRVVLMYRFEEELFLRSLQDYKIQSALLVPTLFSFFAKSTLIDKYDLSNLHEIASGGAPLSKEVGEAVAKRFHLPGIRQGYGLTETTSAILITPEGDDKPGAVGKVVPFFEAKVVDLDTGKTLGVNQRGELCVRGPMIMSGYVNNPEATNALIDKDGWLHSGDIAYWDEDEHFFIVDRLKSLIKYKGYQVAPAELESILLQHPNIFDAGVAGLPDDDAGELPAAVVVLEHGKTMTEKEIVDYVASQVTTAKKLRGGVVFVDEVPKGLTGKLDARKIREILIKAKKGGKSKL
smiles,measurement,setting,value
COCc1c(C(C)C)nc(C(C)C)c(/C=C/[C@@H](O)C[C@@H](O)CC(=O)O)c1-c1ccc(F)cc1,outcome,[1],inactive
CCN(CCC#N)c1ccc(N=Nc2c(Cl)cc([N+](=O)[O-])cc2Cl)cc1,AC50,[2],53.8 µM (active)
same,AC50,[3],3.43 µM (active)
same,AC50,[4],3.41 µM (active)
same,outcome,[5],inactive
C1CN(SSN2CCOCC2)CCO1,outcome,[2],inactive
same,outcome,[3],inactive
same,AC50,[5],82.4 µM (active)
CNC(=S)NN,outcome,[2],inactive
same,outcome,[3],inactive
same,outcome,[4],inactive
same,outcome,[5],inactive
O=C(Nc1ccccc1SSc1ccccc1NC(=O)c1ccccc1)c1ccccc1,outcome,[1],inactive
same,AC50,[5],77.7 µM (active)
CC/C=C\C/C=C\C/C=C\CCCCCCCC(=O)O,outcome,[2],inactive
same,outcome,[3],inactive
same,outcome,[4],inactive
same,outcome,[5],inactive
O=C(C=Cc1ccccc1)OCc1ccccc1,outcome,[1],inactive
same,outcome,[4],inactive
same,outcome,[5],inactive
O=S(=O)(O)c1ccccc1C=Cc1ccc(-c2ccc(C=Cc3ccccc3S(=O)(=O)O)cc2)cc1,outcome,[2],inactive
same,outcome,[4],inactive
same,outcome,[5],inactive
CCCCNc1ccc(NCCCC)c2c1C(=O)c1ccccc1C2=O,outcome,[1],inactive
COc1ccc2nc(N)sc2c1,outcome,[1],inactive
same,outcome,[5],inactive
CCCCCc1ccc(Cl)cc1,outcome,[4],inactive
same,outcome,[5],inactive
